Source: PubChem (several laboratories)
PTPN22 act = activators of human LYP (PTPN22) phosphatase; AID 697; activation, % at 2 µM; 0.11% of 96,000 active; recombinant LYP, DiFMUP fluorescence; 0 = plate median, 100 = signal doubled; Q9Y2R2;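 active = activation at 2 µM above a set limit, the mean plus 5 SD, cut at about 37% in these data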
Target sequence (Q9Y2R2 whole entry, looked up): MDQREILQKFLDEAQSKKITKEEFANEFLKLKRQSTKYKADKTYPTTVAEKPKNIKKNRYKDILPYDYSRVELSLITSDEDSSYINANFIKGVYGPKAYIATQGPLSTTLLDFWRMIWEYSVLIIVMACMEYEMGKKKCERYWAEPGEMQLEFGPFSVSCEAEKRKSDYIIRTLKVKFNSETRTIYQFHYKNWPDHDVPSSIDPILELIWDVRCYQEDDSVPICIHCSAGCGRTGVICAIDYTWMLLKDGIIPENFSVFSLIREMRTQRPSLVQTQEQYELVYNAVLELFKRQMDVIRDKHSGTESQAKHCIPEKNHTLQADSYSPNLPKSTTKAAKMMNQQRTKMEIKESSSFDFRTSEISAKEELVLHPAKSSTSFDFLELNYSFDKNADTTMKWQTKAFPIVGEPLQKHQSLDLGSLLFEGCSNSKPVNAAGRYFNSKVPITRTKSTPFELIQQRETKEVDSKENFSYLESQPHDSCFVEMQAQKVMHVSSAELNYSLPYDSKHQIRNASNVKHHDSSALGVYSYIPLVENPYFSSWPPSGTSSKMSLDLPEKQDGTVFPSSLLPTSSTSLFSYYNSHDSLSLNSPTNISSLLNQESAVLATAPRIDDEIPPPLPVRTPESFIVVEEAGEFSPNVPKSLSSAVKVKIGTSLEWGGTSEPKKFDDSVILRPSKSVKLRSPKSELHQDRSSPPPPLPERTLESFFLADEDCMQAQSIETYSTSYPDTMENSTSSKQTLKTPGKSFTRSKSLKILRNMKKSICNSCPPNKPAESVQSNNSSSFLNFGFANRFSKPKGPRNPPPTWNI
Measles CPE = protection of cells from measles virus. Measles virus-infected cells, CPE protection, absorbance. protection (pct of control), % at 4 µM. 1.5% of 140,000 active; in the data active = protection mostly above about 24%, no sharp cut-off; inactive = mostly below about 26%
PTPN22 inh 2 = blocks human PTPN22 phosphatase activity. Q9Y2R2. recombinant LYP catalytic domain, DiFMUP fluorescence. inhibition, % at 2 µM. 0.21% of 96,000 active;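 active = inhibition at 2 µM at or above a set limit, the screen mean plus 3 SD, cut at about 24% in these data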;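 note: 0% = DMSO with enzyme and 100% = enzyme fully blocked by orthovanadate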
* marks the source's active call; other numbers are inactive results; nt = no result given. The list is not random: actives were taken first. Their share in the collection is about 1.7%.

SMILES | PTPN22 act | Measles CPE | PTPN22 inh 2
COc1ccc(-c2nnn(CC(=O)c3ccc4c(c3)OCCO4)n2)cc1OC | 16 | 27* | -12
COc1cccc(NC(=O)CCC(=O)Nc2cccc(OC)c2)c1 | nt | 16 | nt
O=C(NCc1ccco1)C(=O)NCC1OCCN1S(=O)(=O)c1ccc(F)cc1 (stereo not given) | nt | 50* | nt
FC(F)Sc1nc(-c2ccccc2)c(-c2ccccc2)n1C(F)F | nt | 34* | nt
CON1C(=O)C(=O)N(OC)C2CCCCCC21 (stereo not given) | nt | 45* | nt
CCc1nc(Nc2ccncc2)c2oc3ccccc3c2n1 | 0 | 3 | 3
CCOC(=O)Cc1csc(NC(=O)c2ccc(S(=O)(=O)N3CCCCC3)cc2)n1 | -10 | 39* | 8
Cc1ccc(-c2csc(NC(=O)c3cccc(S(=O)(=O)N4CCN(C)CC4)c3)n2)cc1 | nt | 6 | nt
Cc1cccc2c(CC(=O)Nc3ccccc3)noc12 | nt | 23 | nt
CSc1nc2c(c(=O)n1-c1ccc(F)cc1)SCC2 | -4 | 44* | 7
Fc1cccc(CN2CCCCCCC2)c1 | nt | 1 | nt
CC(=C1C(=O)c2ccccc2C1=O)N1CCc2ccccc2C1 | 12 | 2 | -13
O=c1[nH]c2ccc(Br)cc2c(-c2ccccc2)c1N1CCOCC1 | -2 | 56* | 0
O=c1[nH]c2ccc(Br)cc2c(-c2ccccc2)c1CN1CCOCC1 | -2 | 23 | 2
Cn1c(N)c(C(=O)COC(=O)c2ccc(Cl)c(S(=O)(=O)N3CCCCC3)c2)c(=O)n(C)c1=O | nt | 3 | nt
Cn1ncc(Br)c1C(=O)Nc1ccc(Br)cn1 | nt | 19 | nt
CCN(CC)S(=O)(=O)c1ccc(/C=C/C(=O)OCC(=O)Nc2ccc(S(N)(=O)=O)cc2)cc1 | nt | 28* | nt
COc1cc(OC)cc(C(=O)NCC(=O)OC2CCOC2=O)c1 (stereo not given) | 5 | 6 | -7
COC(=O)c1cc(Br)c(=O)n(Cc2ccncc2)c1 | -11 | 25 | 8
O=C1c2cccnc2-c2ncccc21 | 3 | 46* | -7
CC(C)CNC(=O)CSc1nnc(-c2ccccn2)n1Cc1ccccc1 | -8 | 2 | 10
CCOC(=O)N1CCN(C(=O)CN(Cc2ccccc2)S(C)(=O)=O)CC1 | 5 | 11 | -10
Cc1cccc(-c2noc(CCCC(=O)Nc3ccc(C(N)=O)cc3)n2)c1 | -2 | 21 | 2
CC(=O)c1cccc(NC(=O)CN2C(=O)COc3ccc(Cl)cc32)c1 | 5 | 13 | -6
COc1cccc(/C=N/n2cnnc2)c1OCc1ccccc1 | 12 | 11 | -9
SMILES | PTPN22 act | Measles CPE | PTPN22 inh 2
c1coc(-c2nnc3sc(Cc4cccs4)nn23)c1 | 0 | 41 | -3
Cc1ccc(NC(=O)Cn2c(=O)n(CCCCC(=O)NCc3ccco3)c(=O)c3ccccc32)cc1 | -3 | 11 | 6
Cc1nn(-c2ccccc2)c(Cl)c1C(=O)NCCCCNC(=O)c1c(C)nn(-c2ccccc2)c1Cl | 4 | 0 | -2
Cc1ccc(S(=O)(=O)Nc2cccc3cccnc23)cc1 | 6 | 21 | -10
COCCCNCCCCOc1ccc(Br)cc1C | nt | 4 | nt
CCOC(=O)Cc1csc(NC(=S)NC(=O)c2ccc(Cl)cc2)n1 | -23 | 16 | 26*
Cc1ccc(SCc2cc(-c3ccc(Cl)cc3)on2)cc1 | 13 | 7 | -9
CN(C)S(=O)(=O)c1cccn1-c1ncc(C(F)(F)F)cc1Cl | -4 | 43* | 4
COC(=O)CCCC(=O)Nc1ccc(Br)cc1 | nt | 4 | nt
CSc1nc2c(c(=O)n1-c1ccc(C)cc1)SCC2 | nt | 8 | nt
COCCOCCOCCC(=O)NC1CC2CCC1(C)C2(C)C (stereo not given) | 16 | 51* | -18
Cc1occc1C(=O)Nc1cccc(C(=O)O)c1 | -13 | 8 | 13
Cc1ccccc1C(=O)NC1CCN(C(=O)N2CCOCC2)CC1 | 1 | 3 | -2
O=C(Nc1ccc(Br)cc1F)C1CCCN(S(=O)(=O)c2cnc[nH]2)C1 (stereo not given) | 2 | 9 | -4
CC(C)(C)n1nnnc1C(c1ccncc1)N1CCCCCC1 (stereo not given) | -5 | 4 | 4
COc1cccc(OC)c1-c1nn2c(-c3cc(-c4ccccc4)n[nH]3)nnc2s1 | -39 | 4 | 38*
CCc1ccc(OCC(=O)NC(NC(=S)Nc2ccccc2C)C(Cl)(Cl)Cl)cc1 (stereo not given) | nt | 15 | nt
COc1ccc(C(=O)NC(C)c2nnc(SCC(=O)Nc3nc(C)cs3)n2C)cc1 (stereo not given) | 3 | 4 | -2
Cc1ccc(NC(=O)c2ccc(CSc3nnc(C)s3)cc2)c(C)c1 | -5 | 5 | 8
Cn1c(=O)c2c(nc(NCc3ccccc3)n2CCCc2ccccc2)n(C)c1=O | -6 | 1 | 6
c1ccc(CCc2nn3c(Cn4cnc5ccccc54)nnc3s2)cc1 | 5 | 12 | -5
O=C(Nc1ccc2oc(Cc3ccc(Cl)cc3)nc2c1)c1cccnc1 | -10 | 2 | 6
C/C(CC(=O)Nc1ccccc1Br)=N\NC(=O)C(=O)N1CCCC1 | 2 | 9 | 2
CC1CCN(S(=O)(=O)Cc2ccccc2Cl)CC1 | 6 | 4 | -6
CCOc1ccc(/C(O)=C2/C(=O)C(=O)N(CCOCCO)C2c2ccccn2)cc1 (stereo not given) | -6 | 5 | 4
SMILES | PTPN22 act | Measles CPE | PTPN22 inh 2
CC(=O)Nc1nc2ccccc2n1CCOc1ccccc1 | 2 | 29 | -5
CCCN1CNC(=S)N(c2cc(C)ccc2C)C1 | -6 | 34* | 3
CC(=O)N1CCN=C1SCc1cccc(C(F)(F)F)c1 | 5 | 19 | -6
O=c1c(-c2nnc(SCc3ccc(Cl)cc3Cl)o2)cccn1Cc1ccccc1 | -23 | 6 | 25*
S=C(Nc1ccccc1)Nc1nc2ccccc2n1CCOc1ccccc1 | -1 | 26* | 0
COc1ccc(C(=O)c2no[n+]([O-])c2C(=O)c2ccc(OC)cc2)cc1 | -19 | 7 | 18
O=C(CSc1nnc(Cn2nnc3ccccc32)o1)N(Cc1ccc(Cl)cc1)c1ccccc1 | -7 | 10 | 4
Clc1ccc(CSc2nnc(-c3ccncc3)o2)c(Cl)c1 | -9 | 13 | 7
C/C(=N/Oc1nc(C)cc(C)n1)c1ccc(Br)cc1 | 4 | 8 | -2
CS(=O)(=O)N1CCN(c2ccc(NC(=O)c3ccc(Br)o3)cc2)CC1 | -4 | 5 | 7
Cc1ccc(NC(=S)N(Cc2ccco2)C2CCN(C(C)C)CC2)cc1 | nt | 39* | nt
CNc1cc(CSC)nc(SCc2ccc(Cl)c(Cl)c2)n1 | 4 | 9 | -8
O=C(Cc1ccccc1)Nc1c2c(nn1-c1cccc(Cl)c1)CS(=O)(=O)C2 | 17 | 8 | -20
O=C(O)CC1SC(=Nc2ccccc2)N(c2ccccc2)C1=O (stereo not given) | nt | 51* | nt
Cc1ccccc1NC(=O)c1ccc(CN2CCC(Cc3ccccc3)CC2)cc1 | 10 | 51* | -6
COCCCN1C(=O)C(=O)/C(=C(/O)c2ccc(OC)cc2C)C1c1cccnc1 (stereo not given) | -4 | 6 | 2
COc1ccc(NC(=O)C2CC(=O)N(C(C)C)C2)cc1 (stereo not given) | 11 | 15 | -12
CCOC(=O)C1CCN(C(=O)CSCc2nc(-c3ccc(OCC)cc3)oc2C)CC1 | nt | 9 | nt
COC(=O)[C@@H]1C2CCC(C(=O)Nc3ccccc3)(CC2)[C@@H]1C(=O)OC | -4 | 48* | 4
